This is a sample that favours compounds with a hit; in the whole collection about 6.9% have one here.
NR3A LBD binder = modulates the human NR3A ligand-binding domain | Tm shift relative to glycine control, % at 25 µM | 340,000 compounds, 2.5% hits | AID 1259313 | NR3A LBD differential scanning fluorimetry, Tm shift; 0% = protein alone, 100% = glycine-bound protein;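 active = melting temperature shift of at least 10% of the positive control shift, at one fixed dose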
MPTP block = permeability transition pore inhibition. inhibition, % at 10 µM. 360,000 compounds, 1.4% hits. isolated mouse mitochondria, Ca2+ swelling absorbance, 30 min;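 active = inhibition of 50% or more, scaled per plate between neutral and stimulator controls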
SKKanGAS inh = blocks kanamycin growth of S. pyogenes SKKanGAS strain. AID 1662. inhibition, % at 7.5 µM. 300,000 compounds, 1.3% hits. BacTiter-Glo, 6 h;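 active = mean replicate score, as percent of positive control median, at least 50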;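 note: strain carries kanamycin resistance gene driven by streptokinase promoter and grows in 40 µg/ml kanamycin; loss of luminescence reflects streptokinase promoter inhibition or plain growth inhibition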
Mdm2 MdmX PPI = inhibitors of human Mdm2/MdmX interaction; O15151+Q00987; SaOS-2 split-luciferase Mdm2/MdmX complementation, luminescence; inhibition, % at 8 µM; 330,000 compounds, 3% hits;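 active = inhibition of at least 50% at 8 µM in the primary screen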
Target sequence (O15151 whole entry, looked up): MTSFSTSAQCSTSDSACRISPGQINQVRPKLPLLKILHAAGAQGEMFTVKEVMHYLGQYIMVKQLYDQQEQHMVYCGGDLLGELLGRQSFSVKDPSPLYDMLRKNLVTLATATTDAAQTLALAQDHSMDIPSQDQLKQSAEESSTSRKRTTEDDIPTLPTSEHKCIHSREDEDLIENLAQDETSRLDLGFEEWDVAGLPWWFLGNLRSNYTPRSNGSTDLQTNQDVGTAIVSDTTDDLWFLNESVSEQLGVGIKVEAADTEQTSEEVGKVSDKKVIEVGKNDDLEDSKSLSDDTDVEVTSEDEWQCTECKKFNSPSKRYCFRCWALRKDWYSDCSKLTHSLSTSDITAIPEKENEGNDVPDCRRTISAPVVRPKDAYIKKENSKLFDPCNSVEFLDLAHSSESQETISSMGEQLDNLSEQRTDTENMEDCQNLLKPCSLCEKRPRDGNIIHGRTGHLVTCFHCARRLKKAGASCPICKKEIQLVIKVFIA
Target sequence (Q00987 whole entry, looked up): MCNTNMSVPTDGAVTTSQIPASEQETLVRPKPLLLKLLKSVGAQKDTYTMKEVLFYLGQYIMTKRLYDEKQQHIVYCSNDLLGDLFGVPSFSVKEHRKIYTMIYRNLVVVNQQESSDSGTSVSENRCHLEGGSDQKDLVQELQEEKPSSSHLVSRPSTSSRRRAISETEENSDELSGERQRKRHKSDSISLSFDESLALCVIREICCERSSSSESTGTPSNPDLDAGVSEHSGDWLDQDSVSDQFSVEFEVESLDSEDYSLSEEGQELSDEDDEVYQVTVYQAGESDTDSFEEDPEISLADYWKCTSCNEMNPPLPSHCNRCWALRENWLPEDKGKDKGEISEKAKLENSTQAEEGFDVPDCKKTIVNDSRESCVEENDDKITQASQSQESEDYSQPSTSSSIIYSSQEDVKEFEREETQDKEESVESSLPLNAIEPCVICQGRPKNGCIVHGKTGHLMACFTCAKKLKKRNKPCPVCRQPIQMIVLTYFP
CSC inhib = cancer stem cell inhibition; cancer stem cell-like cells viability, luminescence; inhibition, % at 7.5 µM; 300,000 compounds, 1.1% hits; in the data active = inhibition above about 75%; tested in HMLE shEcad cells
Beta cell apopt = blocks beta cell apoptosis; INS-1E cytokine-induced death, ATP luminescence, 48 h; percent of positive-control rescue, neutral wells zero; 300,000 compounds, 0.8% hits; protection from apoptosis, % (concentration not given with the values);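 active = Every replicate reaches about 75%, or at least half do and their mean reaches it too, limit read from the data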;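 note: higher means more ATP so stronger rescue from cytokine killing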
Hits are given with their value; - = inactive; . = no result shown.

SMILES	NR3A LBD binder	MPTP block	SKKanGAS inh	Mdm2 MdmX PPI	CSC inhib	Beta cell apopt
COc1cc(/C=N/Nc2ccc(Cl)c(C(=O)O)c2)ccc1OC(=O)c1ccccc1F	-	-	-	-	-	-
COc1ccc(C(=O)/C=C/c2ccc(OCc3ccccc3)cc2)cc1CSCC(=O)O	-	-	-	-	79	-
COCc1c(C(=O)N/N=C/c2c[nH]c3ccccc23)nnn1-c1nonc1N	18	-	-	-	.	-
CN(C)C1=NCCN1CC1CCCC1	-	-	.	-	-	-
O=C/C=C/c1c(-c2ccccc2)cc2oc3ccccc3cc1-2	-	-	-	-	98	-
CCc1nnc(NC(=O)c2ccc(-c3ccc([N+](=O)[O-])cc3Cl)o2)s1	-	-	-	-	-	-
COc1ccc2oc(C(=O)Nc3nc4ccc(S(C)(=O)=O)cc4s3)c(C)c2c1	19	-	-	-	-	-
Cc1ccccc1OCC(=O)OCC(=O)c1ccc[nH]1	-	-	.	-	.	-
O=C(c1cnn2c(C(F)(F)F)cc(-c3ccco3)nc12)N1CCCCCC1	11.0	-	-	-	-	-
CCOc1cc(-c2sc(Nc3cc(C)ccc3OC)n[n+]2-c2ccccc2)ccc1OC	13	-	.	-	-	94
Cc1ccc(NC(=O)CN2C(=O)NC(Cc3ccccc3)C2=O)cc1Cl (stereo not drawn)	15.0	-	.	-	.	-
COc1ccc(C(=O)Nc2ccc(S(=O)(=O)NC(C)(C)C)cc2)cc1[N+](=O)[O-]	28	-	-	-	-	-
Cn1nnc2ccccc2c1=O	-	-	-	-	-	-
Fc1ccc(Oc2nc(-c3ccccc3)nnc2C(F)(F)F)cc1	-	-	-	-	-	-
O=C(Nc1ccc([N+](=O)[O-])cc1)c1cccc([N+](=O)[O-])c1	.	-	.	.	.	.
COCC(CN1CCN(C2=NS(=O)(=O)c3ccccc32)CC1)OC(=O)c1ccccc1 (stereo not drawn)	-	-	-	-	-	-
CCn1nc(NC(=O)c2ccncc2)c2cc3cc(C)ccc3nc21	-	-	91.2	-	-	-
Nc1cccc(Oc2c(F)c(F)c(Oc3cccc(N)c3)c(F)c2F)c1	23	-	-	-	-	-
CSc1ccc(C2NN=C(c3ccccc3)S2)cc1 (stereo not drawn)	-	-	-	-	-	-
O=C(CSc1ccc2nnc(-c3cccnc3)n2n1)Nc1ccccc1C(F)(F)F	-	-	-	-	-	-
S=C(NCCc1ccc(Cl)cc1)NC1CCCCC1	-	-	-	-	-	-
CC(=O)Nc1ccc(Nc2nc3ccccc3nc2NS(=O)(=O)c2ccc(Cl)c([N+](=O)[O-])c2)cc1	24	-	.	.	.	.
COc1ccc(CCNC(=O)CSC2=NS(=O)(=O)c3ccccc3N2)cc1OC	-	-	-	-	-	.
c1ccc(Nc2nc(-c3ccccn3)cs2)cc1	-	-	100	-	-	-
CCN(CC)CCN(C(=O)C1=COCCO1)c1nc2c(OC)ccc(OC)c2s1	-	-	-	-	-	-
SMILES	NR3A LBD binder	MPTP block	SKKanGAS inh	Mdm2 MdmX PPI	CSC inhib	Beta cell apopt
CCOC(=O)c1c(NC(=O)c2cc3n(n2)C(C(F)(F)F)CC(c2ccccc2)N3)sc(C)c1C (stereo not drawn)	18	-	-	-	-	-
O=C(COC(=O)c1cc(-c2cccc(Br)c2)nc2ccccc12)NCC1CCCO1 (stereo not drawn)	-	-	-	-	-	-
Cc1ccc(NC(=S)NC2CCCC2)cc1C	-	-	-	-	-	.
CC1CN(Cc2ccccc2)c2nc3c(c(=O)[nH]c(=O)n3C)n2C1 (stereo not drawn)	29	-	-	-	-	-
CC(=O)Nc1ccc(S(=O)(=O)Nc2nc3ccccc3nc2Nc2ccc3ccccc3c2)cc1	34	-	-	-	-	-
Cc1ccc2nc(NC(=O)c3ccc4ncsc4c3)sc2c1	18.5	-	-	-	-	-
Cc1ccc(/C=C/c2ccc(=O)n(Cc3ccccc3Cl)n2)cc1	-	-	69.2	-	-	-
O=C(CSc1ncnc2c1cnn2-c1cccc(Cl)c1)NCC1CCCO1 (stereo not drawn)	-	-	-	-	-	-
CC(=O)NC(CC(=O)O)c1ccc([N+](=O)[O-])cc1 (stereo not drawn)	-	-	-	-	-	-
CNc1c(NS(=O)(=O)c2ccc(OC)c(Cl)c2)c(=O)oc2ccccc12	16.3	-	-	-	-	-
